Results published in PubChem BioAssay AID2685 (National Center for Advancing Translational Sciences (NCATS), 2010).
The whole screen tested about 320,000 compounds, of which about 2,100 (0.66%) were called active. Another 53% or so got no clear call; they are omitted. Calls follow the shape of the dose curve; as a rule, active = well fitted inhibition curve with a large enough effect in the signal ratio, with a control signal flat (not every such curve was filed as active); inconclusive = small, poorly fitted or top-dose-only effect, or effect the other way, or a change in a side signal; inactive = flat fitted curve, though single readings scatter; the % refers to the signal ratio. The sample as a whole holds a higher share of actives than the screen did.

assay: qHTS Assay for Lipid Storage Modulators in Drosophila S3 Cells; settings: BODIPY lipid droplet fluorescence, 18-24 h, cells fed with added oleic acid; cell number change: measured here: cell count max response; series mostly up to 46.1 µM; lipid storage change, negative = inhibition: at the top concentration;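 as to cell number change: cells counted by Cell Tracker Red CMTPX staining in the red channel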; as to lipid storage change, negative = inhibition: % is scaled to controls: 0 for no effect and ±100 for the full control effect
Procedure, shortened: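 Laser-scanning cytometry quantifies lipid droplet accumulation (500–530 nm total intensity; droplet/cell object ratio) in oleic acid-fed (400 uM added) Drosophila S3 cells treated with a concentration series. 20 uM Triacsin C defined 100% inhibition.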
Potency is read from the fitted curve at half-maximal effect.

Row | SMILES | lipid storage change, negative = inhibition | cell number change | Potency | outcome
1 | CC(C)C(=O)N=c1sc2cccc(F)c2n1C | 21.4% (inactive) | 19.6% |  | 
2 | C=CCn1c(C)c(C(C)=O)c(N2CCCC2)nc1=S | 0.966% (inactive) | 0.195% |  | 
3 | COc1ccccc1C(=O)Nc1nnc(SCC(=O)NCc2ccco2)s1 |  | -7.8% | 20.6 µM (active) | 
4 | Cn1cc(Cl)c(C(=O)Nc2nc3ccc([N+](=O)[O-])cc3s2)n1 | 16.6% (inactive) | -2.18% |  | 
5 | CN(c1ccccc1)C(c1ccc(F)cc1)c1nnnn1CC1CCCO1 (centres undefined) |  |  |  | inactive
6 | CC1CCCCN1S(=O)(=O)c1ccc2c(c1)CCN2C(=O)CCC(=O)O (centres undefined) | -8.2% (inactive) | 10% |  | 
7 | COc1ccccc1NC(=O)Nc1ccc(Br)cn1 | 21.8% (inactive) | -23.3% |  | 
8 | O=C(NN1CCOCC1)c1cc(-c2ccc(Br)s2)nc2ccccc12 | 9.94% (inactive) | 18.5% |  | 
9 | Cc1ccccc1NS(=O)(=O)c1ccc(C(=O)N2CCN(S(=O)(=O)c3ccccc3)CC2)cc1 |  | -28% | 3.26 µM (active) | 
10 | C#CCOC(=O)C[N+](C)(C)CC=C | -14.8% (inactive) | 12.5% |  | 
11 | O=C(CN1C(=O)c2cccnc2Oc2ccc(Cl)cc21)Nc1ccccc1F | -6.56% (inactive) | -28% |  | 
12 | CN(C)S(=O)(=O)c1ccc2c(c1)/C(=C/c1cc3c([nH]1)CCCC3)C(=O)N2 |  | 2.43% | 5.17 µM (active) | 
13 | Cc1ccc2nc(-c3ccccn3)cc(C(=O)NC3CCN(C)CC3)c2c1 |  |  | 25.9 µM (active) | 
14 | COc1cc2c(cc1OC)C(C(=O)NCc1cccnc1)C(c1cccnc1)N(C)C2=O (centres undefined) | 3.13% (inactive) | -0.81% |  | 
15 | COc1cccc(NC(=O)CN2C(=O)NC(C)(CCC(C)C)C2=O)c1 (centres undefined) | 16.3% (inactive) | 17.1% |  | 
16 | CCOc1ccc(-c2cc(N3C(=O)Nc4ccccc4N3O)on2)cc1 |  | 24.4% | 23.1 µM (active) | 
17 | O=C1/C(=C/c2ccsc2)N2CCC1CC2 | -0.371% (inactive) | -5.13% |  | 
18 | CCOC(=O)c1sc2nc3n(c(=O)c2c1C)CCCCC3 |  | -6.59% |  | inactive
19 | COc1ccccc1CNS(=O)(=O)c1c(C)[nH]c(C)c1C(=O)N1CCCC1 |  |  |  | inactive
20 | CC(c1ccccn1)N(CCN(C)C)C(=S)Nc1cccc(F)c1 (centres undefined) |  |  |  | inactive

Row | SMILES | lipid storage change, negative = inhibition | cell number change | Potency | outcome
21 | CCCCn1c(CN2CCN(c3ccccc3)CC2)nc2c1c(=O)n(C)c(=O)n2C |  | -29.7% | 20.6 µM (active) | 
22 | CC1Cc2ccccc2N1C(=O)c1cc2cccnc2n(C)c1=O (centres undefined) | 4.14% (inactive) | 1.02% |  | 
23 | COc1ccc(N(C)S(=O)(=O)c2cccc(C(=O)Nc3nnc(C4CC4)s3)c2)cc1 |  |  |  | inactive
24 | COc1ccc(CN2CCN(C)CC2)cc1OCc1ccccc1 |  | -3.92% | 18.4 µM (active) | 
25 | COC(CNC(=O)c1ccc(CS(=O)(=O)c2ccc(C)cc2)o1)OC |  | 23.5% |  | inactive
26 | Cc1cccc(NC(=O)CN2C(=O)N/C(=C\c3ccc(-c4cccc(C(=O)O)c4)o3)C2=O)c1 | 0.48% (inactive) | -0.725% |  | 
27 | O=C(Cc1ccc(F)cc1)NCCc1ccc(F)cc1 | 0.497% (inactive) | -3.73% |  | 
28 | CC(C)n1cnc2c(Nc3cccc(Cl)c3)nc(NCCCO)nc21 | -22.1% (inactive) | 1.01% |  | 
29 | C/C(=N/Nc1ncc(C(F)(F)F)cc1Cl)c1ccncc1 |  | -2.18% |  | inactive
30 | O=C(CCN1C(=O)/C(=C\c2cccs2)SC1=S)Nc1nccs1 | -1.66% (inactive) | -0.135% |  | 
31 | CC(NC(=O)CN1c2cccc3cccc(c23)S1(=O)=O)c1ccc(S(N)(=O)=O)cc1 (centres undefined) | 24.5% (inactive) | 20.8% |  | 
32 | COc1cccc(NC(=O)CSc2nnc(Cn3nnc4ccccc43)n2C)c1 | -5.06% (inactive) | 1.13% |  | 
33 | CC(C)(C)CC(=O)Nc1nnc(C(F)(F)F)s1 | 0.0305% (inactive) | 0.161% |  | 
34 | Cc1nc2ncnn2c(C)c1CCC(=O)NC(C)CCc1ccco1 (centres undefined) | -27.5% (inactive) | -25.3% |  | 
35 | Cc1ccc(NC(=O)Cn2c(O)c(N=NC(N)=O)c3ccccc32)cc1 | -14.8% (inactive) | -8.5% |  | 
36 | CCOC(=O)Cn1nnc(-c2ccc(OCC(C)C)cc2)n1 | -1.83% (inactive) | -1.1% |  | 
37 | CCCCCCCC(=O)N/N=C/c1ccc([N+](=O)[O-])o1 |  | -5.79% |  | inactive
38 | C=CCNC(=S)NNC(=O)c1ccc(OCC)cc1 | -0.066% (inactive) | -9.79% |  | 
39 | O=C(NCC(=O)N1CCN(c2ccccc2)CC1)c1ccco1 | 11.3% (inactive) | 1.29% |  | 
40 | COc1ccc(OC)c(CCNC(=O)Cn2cccc2C(=O)c2ccccc2)c1 |  |  |  | inactive

Row | SMILES | lipid storage change, negative = inhibition | cell number change | Potency | outcome
41 | COc1ccc(CN2c3cc(S(=O)(=O)N4CCOCC4)ccc3N3CCCC32)cc1 (centres undefined) |  | 1.21% | 16.4 µM (active) | 
42 | CC(C)C(OC(=O)CCC(=O)Nc1nccs1)C(=O)NC1CCCCC1 (centres undefined) | 0.168% (inactive) | 7.34% |  | 
43 | O=C(CSC1=NS(=O)(=O)c2ccccc2N1)Nc1ccccc1F |  | -3.42% | 6.51 µM (active) | 
44 | CCOC(=O)C1CCCN(C(=O)C2CCN(S(=O)(=O)c3c(C)noc3/C=C/c3ccccc3F)CC2)C1 (centres undefined) |  | 2.99% |  | inactive
45 | O=S(=O)(c1ccc2ccccc2c1)N1CCN(C2CCN(Cc3ccccc3)CC2)CC1 |  | 21% | 5.8 µM (active) | 
46 | COCc1nnc(NS(=O)(=O)c2c(C)cc(C)cc2C)s1 |  | -24.8% | 18.4 µM (active) | 
47 | CC1CN(C(=O)c2cccc(S(=O)(=O)N3CCN(c4ccccc4)CC3)c2)CC(C)O1 (centres undefined) | 13.5% (inactive) | 2.24% |  | 
48 | CC(C)C(=O)Nc1nc(-c2ccc(S(=O)(=O)N3CCOCC3)cc2)cs1 |  | -31.7% | 5.17 µM (active) | 
49 | Cc1nc(SCC(=O)NC(=O)NCCC(C)C)c2c(-c3cccs3)csc2n1 | 3.29% (inactive) | 8.46% |  | 
50 | CCc1ccc(CN2CCCC(CCC(=O)N3CCN(c4ccccn4)CC3)C2)o1 (centres undefined) |  | 5.55% |  | inactive
51 | Cc1ccc(NC(=O)N2CCCC(C(=O)O)C2)cc1 (centres undefined) |  | -2.63% |  | inactive
52 | O=C(COc1coc(CN2CCN(c3ccccc3)CC2)cc1=O)NCC1CCCO1 (centres undefined) |  |  |  | inactive [at 0.0737 µM]
53 | Cc1sc(NC(=O)c2ccco2)c(C(c2cccnc2)N2CCCC2)c1C (centres undefined) | -15.8% (inactive) | -20.2% |  | 
54 | COc1ccccc1NS(=O)(=O)c1cccc(C(=O)N2CCN(C/C=C/c3ccccc3)CC2)c1 | -18.7% (inactive) | -3.91% |  | 
55 | S=C(c1cn(Cc2ccccc2)c2ccccc12)N1CCOCC1 | 5.71% (inactive) | 4.05% |  | 
56 | CCCn1c(=O)c2sccc2n2c(CCCC(=O)NCc3ccco3)nnc12 |  | -3.77% | 29.1 µM (active) | 
57 | Nc1c(-c2ccc(Cl)cc2)cnn1-c1cccc(C(F)(F)F)c1 | 3.21% (inactive) | 10.7% |  | 
58 | O=C(Nc1ccon1)c1cc2ccccc2oc1=O |  | 11.7% |  | inactive
